From PubChem BioAssay AID624377 (The Scripps Research Institute Molecular Screening Center, 2012) come the findings set out here.

Screen size: about 360,000 compounds; about 680 (0.19%) were called active. The entries come from a sample that favours actives as a whole. A number with no mark means an inactive call. Rule as the data show it: active = inhibition above about 25%; inactive = the rest.

The target in this assay is Arf-GAP with SH3 domain, ANK repeat and PH domain-containing protein 1 (Homo sapiens) (UniProt Q9ULH1). Nature of the assay: blockers of ASAP1-stimulated ARF1 GTP hydrolysis – biochemical, fluorescence polarization, primary screen (AID 624377).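 Also: 0% = vehicle with enzyme and substrate and 100% = no enzyme.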 Conditions: GDP FP detection, at 16.5 µM, stronger effect = higher value.
Chain of Arf-GAP with SH3 domain, ANK repeat and PH domain-containing protein 1 (Homo sapiens) (Q9ULH1 325-724 limits assumed): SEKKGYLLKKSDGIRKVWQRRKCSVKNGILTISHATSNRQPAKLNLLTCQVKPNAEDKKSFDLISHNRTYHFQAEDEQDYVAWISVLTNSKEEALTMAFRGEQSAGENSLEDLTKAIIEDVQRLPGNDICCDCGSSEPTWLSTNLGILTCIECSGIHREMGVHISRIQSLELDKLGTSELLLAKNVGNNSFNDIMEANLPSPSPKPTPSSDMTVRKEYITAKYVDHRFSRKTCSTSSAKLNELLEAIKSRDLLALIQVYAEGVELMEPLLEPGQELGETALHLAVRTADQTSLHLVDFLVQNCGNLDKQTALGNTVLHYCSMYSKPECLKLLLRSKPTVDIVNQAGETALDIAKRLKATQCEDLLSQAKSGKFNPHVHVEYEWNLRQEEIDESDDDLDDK
On to `CN[C@H]1C[C@H]2c3[nH]c4c(-c5ccccc5)cccc4c3CCN2C(=O)[C@H]1[C@H](C)O`, for which the inhibition was -4.1%.
The same measure for `COC(=O)Cc1nnn2c1[C@H](C)[C@H](c1ccccc1Br)OCC2`: -9.73%.
The same measure for `CC(C)C[C@H](NC(=O)CC1CCCC1)C(=O)N1CCC[C@H]1C(=O)NCc1ccccc1`: -6.9%; for `CC(C)[C@H]1COCCS(=O)(=O)N1Cc1ccccc1-c1cccc2c1sc1ccccc12`: -8.72%.
Next, `O=C(C(=O)N1CCC(CNS(=O)(=O)Cc2ccccc2)CC1)c1cc2ccccc2o1`: -10.9%; `Cc1cc(N2CCN(C(=O)OC(C)(C)C)C[C@H]2C)ccc1N1CCN(Cc2ccccc2)[C@H](C)C1`: 0.89%; `COC(=O)N1Cc2ccnnc2CC1c1ccccc1Br` (configuration not stated): 7.59%.
On to `C[C@@H]1ON(C)[C@H]2C[C@H]3c4cc(N5CCOCC5)ccc4CCN3C[C@@H]12`, for which the inhibition is 11.7%.
The same measure for `COc1ccc(C(CNC(=O)c2ccc(S(=O)(=O)Nc3ccccc3C)cc2)N2CCOCC2)cc1` (configuration not stated): 1.23%.
Next, `COC(=O)c1ccc(CN2C(=O)[C@]3(OCCC=C[C@H]3C)c3c(Br)cccc32)cc1`: 8.64%; `CN(C)C(=O)c1cccc(-c2cnc3c(NC=O)cc(-c4ccc(C(=O)N5CCOCC5)cc4)cn23)c1`: -9.18%.
As for `C[C@H](O)[C@@H]1CN2CCc3ccc(-c4ccc5c(c4)OCO5)cc3[C@@H]2C[C@@H]1N(C)C(=O)C1CCCCC1`, the inhibition was -4.95%.
Next, `COC(=O)[C@H](CC(C)C)NS(=O)(=O)c1c(F)cccc1F`: 0.11%; `CC(=O)c1cccc(-c2cnc3c(NC=O)cc(-c4ccccc4Oc4ccccc4)cn23)c1`: -4.36%; `CCn1c2ccccc2c2cc(NC(=O)C/C(C)=N/NC(=O)c3ccccc3N)ccc21`: 27% (active).
The same measure for `COc1ccc(-c2ccccc2C2Cc3nnccc3CN2C(=O)Nc2ccccc2)cc1` (configuration not stated): -1.04%; for `Nc1[nH]c(C(=O)c2ccc(Br)cc2)c(-c2ccc3c(c2)OCO3)c1C(=O)NCCc1c[nH]c2ccccc12`: 9.33%; for `COc1cccc(-c2cc(CNC(=O)[C@@H](Cc3ccccc3)NC(=O)[C@H]3O[C@@H](n4cnc(C(N)=O)n4)[C@H](O)[C@@H]3O)no2)c1`: 0.63%.
Next, `CCOc1cc(/C=N/NC(=O)c2ccncc2)cc(Br)c1O`: -12.7%.
Turning to `CCOC(=O)/C=C/c1ccccc1O`, the inhibition is 8.09%.
The same measure for `COC(=O)C1=C(C)N(Cc2ccccc2C(F)(F)F)C(=NCC2CC2)NC1c1cccc(Cl)c1` (configuration not stated): 17.5%; for `C[C@@H]1CN([C@H](C)CO)C(=O)CCCn2cc(nn2)CO[C@H]1CN(C)C(=O)Nc1ccc(N2CCCCC2)cc1`: -5.8%.

What is called inhibition is the change of the read-out against control, counted positive when it falls.
